Measurements from the OligoGym collection.
Also: reference of the scale not given here.

These sequences were tested against KRTAP13-2 (assay: pooled miR-30 sensor sort-seq; sequence = guide strand). Conditions: shRNA.
With TAGGACGTCTGGCAGCTGGTGG the sensor-assay potency score (higher = more potent) was -1.01.
TAGCGCAGGTAGTCACCACAGG gave a sensor-assay potency score (higher = more potent) of -0.777.
TAGGCTGGTCTGTAACAAGGAG showed a sensor-assay potency score (higher = more potent) of -0.634.
Sequence ACAGCTTCCATAACCCAGGGAT has a sensor-assay potency score (higher = more potent) of -0.532.
For TCCACATAGGACGTCTGGCAGC, the sensor-assay potency score (higher = more potent) was -2.1.
Work on TCCAGATCCATAGCCGAGGGAA yielded a sensor-assay potency score (higher = more potent) of -1.28.
Work on TCGTCTTGCAAGGACTGCAGAG yielded a sensor-assay potency score (higher = more potent) of -0.616.
TGGTCTGTAACAAGGAGACTGG was tested, and the sensor-assay potency score (higher = more potent) was -0.828.

The sequences below were run against KRTAP4-5 in the same assay as above. Conditions: shRNA.
TGGAGATGCAGCAGCTAGGGTG was tested, and the sensor-assay potency score (higher = more potent) was -1.53.
TAACATATTTTAATGAATGTGA gave a sensor-assay potency score (higher = more potent) of -0.0651.
With ATGAATGTGATTGTCTGTCATT the sensor-assay potency score (higher = more potent) was -1.58.
TGCTCAGAGCTGACAGAGCCAC showed a sensor-assay potency score (higher = more potent) of -1.57.
Sequence TTAATGAATGTGATTGTCTGTC has a sensor-assay potency score (higher = more potent) of 0.0544.
For TAGGGTGGCAGCAGGTGGGCTG, the sensor-assay potency score (higher = more potent) was -0.712.
With ATTCACAGCAATAGGGGCGGCA the sensor-assay potency score (higher = more potent) was -0.786.
TTTAATGAATGTGATTGTCTGT showed a sensor-assay potency score (higher = more potent) of 0.174.
Work on TGGTCTGGCAGCAGCAGGGGCG yielded a sensor-assay potency score (higher = more potent) of -1.72.
TTATATGAGATCATCACAGTTA was tested, and the sensor-assay potency score (higher = more potent) was 0.439.
TGGTAGCACACAGACTGGCAGC gave a sensor-assay potency score (higher = more potent) of -1.41.
TGGATTCACAGCAATAGGGGCG gave a sensor-assay potency score (higher = more potent) of -0.512.

These sequences were tested against KRTAP4-7 in the same assay as above. Conditions: shRNA.
Work on TCAGTGACAAAACTGGTCCTGC yielded a sensor-assay potency score (higher = more potent) of 0.367.
With TCTGACAGCAGCTGGGGCGGCA the sensor-assay potency score (higher = more potent) was -1.19.
Work on CAGGTGGTCTGACAGCAGCTGG yielded a sensor-assay potency score (higher = more potent) of -2.02.
Work on TATTGAATGACATCAACCCCAC yielded a sensor-assay potency score (higher = more potent) of -0.0813.
With TGGAGATGCAGCACCTAGGGTG the sensor-assay potency score (higher = more potent) was -0.36.
TAGCAGGTGGTCCTGCAACAGG was tested, and the sensor-assay potency score (higher = more potent) was -1.7.
In the case of CTGGACACACAACAGCTGGGGC, the sensor-assay potency score (higher = more potent) is reported as -1.77.
Work on TGGTCAGAGCACACGGAGCCAC yielded a sensor-assay potency score (higher = more potent) of -1.43.
In the case of AGCTGGACACACAACAGCTGGG, the sensor-assay potency score (higher = more potent) is reported as -1.49.
With TGACAGAGGACTTGGCCGCAGC the sensor-assay potency score (higher = more potent) was -1.09.
For TGGTCTGACAGCAGCTGGGGCG, the sensor-assay potency score (higher = more potent) was -1.46.
For CAGCTGGACACACAACAGCTGG, the sensor-assay potency score (higher = more potent) was -1.96.
TTGCAGCAGCTGGACATACAGC was tested, and the sensor-assay potency score (higher = more potent) was -1.51.
With CAGCAGGTCGTCTCACAGCAGC the sensor-assay potency score (higher = more potent) was -2.76.
TAGGGTGGCAGCAGGTCGTCTC gave a sensor-assay potency score (higher = more potent) of -0.549.

What follows are sequences tested against KRTAP5-8 in the same assay as above. Conditions: shRNA.
ACAGGAGCCACAGTCCCCCTTG showed a sensor-assay potency score (higher = more potent) of -0.958.
For CTGCAGGGCTTACAACAGCTGG, the sensor-assay potency score (higher = more potent) was -2.04.
TTACAACAGCTGGACTGGGAAC was tested, and the sensor-assay potency score (higher = more potent) was -1.86.
Sequence ATGGGCACACAGCAGCTAGAGC has a sensor-assay potency score (higher = more potent) of -1.84.
In the case of AGCCTGAGGAGCAACAGCAGGG, the sensor-assay potency score (higher = more potent) is reported as -1.24.
